Screens (PubChem)
Sampled rows, rich in hits. Any-hit rate of the full collection: about 1.3%.
PfHsp40 rescue – rescue of PfHsp40-mediated yeast toxicity | 340,000 compounds, 0.68% hits | growth rescue, % at 12.5 µM | AID 504582 | S. cerevisiae expressing PfHsp40, growth rescue, ATP luminescence; in the data active means growth rescue above about 28%, passing the limit was not always enough;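 further: yeast W303a lacking pdr1 and pdr3 grown in galactose medium; growth measured after three days at 30 °C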
Mtb hypoxia rep – Mtb hypoxia fluorescent reporter inhibition; AID 1159583; M. tuberculosis hypoxia-regulated fluorescent reporter, fluorescence; fluorescence inhibition, % (no concentration beside the values); 300,000 compounds, 0.1% hits; in the data active means fluorescence inhibition mostly above about 23%, no sharp cut-off; inactive means mostly below about 17%
MazEF act – activators of E. coli MazEF toxin-antitoxin RNase | 350,000 compounds, 0.32% hits | FAM/BHQ RNA-DNA oligo cleavage fluorescence, 5 h | P0AE70 | activation, % at 20 µM; in the data active means activation above about 50%
Target sequence (P0AE70 whole entry, looked up): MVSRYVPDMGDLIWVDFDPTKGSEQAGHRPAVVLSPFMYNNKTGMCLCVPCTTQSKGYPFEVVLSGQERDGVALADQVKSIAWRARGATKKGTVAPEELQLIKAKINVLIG
RN4220 kill – S. aureus RN4220 growth inhibition; OD600, 16 h; inhibition, % (no concentration beside the values); 330,000 compounds, 0.33% hits; AID 1259311; in the data active means inhibition above about 85%;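 further: plate controls were untreated cells for no effect and reference antibiotic for full effect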
ugtP null kill – growth inhibition of S. aureus ugtP deletion strain | S. aureus RN4220 ugtP deletion, OD600 growth, 16 h | growth inhibition, % (test concentration not listed) | 330,000 compounds, 0.54% hits | AID 1259309; in the data active means growth inhibition above about 68%;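 further: plate controls were untreated wells for no effect and antibiotic for full effect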
TcdB GH inh – TcdB glycohydrolase inhibition; TcdB glycohydrolase enzymatic assay, plate reader; inhibition, % at 9.99 µM; 350,000 compounds, 0.24% hits; in the data active means inhibition above about 10%
* marks the source's active call; other numbers are inactive results; · = not tested or not shown.

SMILES | PfHsp40 rescue | Mtb hypoxia rep | MazEF act | RN4220 kill | ugtP null kill | TcdB GH inh
O=C(NN=Cc1coc2ccccc2c1=O)c1cn(-c2ccccc2)nc1-c1ccccc1 | · | 4 | · | 10 | 2 | ·
Cn1cc(C=NO)nc2c(=O)n(-c3ccccc3)c(=O)nc1-2 | · | 38* | · | 7 | -2 | ·
Cc1ccc(/C=C/C(=O)c2ccc([N+](=O)[O-])o2)cc1 | · | · | 7 | · | · | 0
C=C1CC2C3CCc4cc(OC)ccc4C3CC[C@]12C (some centres not stated) | · | 13 | · | -10 | 89* | ·
Clc1ccc(COC(Cn2ccnc2)c2ccc(Cl)cc2Cl)cc1 (configuration not stated) | 93* | · | 2 | · | · | 0
CCOC(=O)c1sc(NC(=O)CN2CC(C)OC(C)C2)nc1C (configuration not stated) | -1 | -1 | 6 | 4 | 4 | 2
Cc1sccc1C=NNC(=O)c1ccco1 | · | 10 | · | 5 | 9 | ·
COc1ccccc1OCc1cc(C(=O)N2CCN(C)C(c3ccccc3)C2)no1 (configuration not stated) | -1 | 4 | 1 | 1 | 2 | -3
CCOC(=O)NC1Cc2ccccc2C1Sc1ccccn1 (configuration not stated) | 54* | 14 | 6 | 1 | 9 | 2
Nc1ccc(C(=O)c2ccc3c(c2)OCCO3)cc1N | 0 | 0 | 4 | -1 | -3 | 14*
C=CCc1cccc(C=NNC(=O)CCC(=O)Nc2ccc(C)cc2)c1O | · | 3 | · | 5 | 1 | ·
CCCNC(=O)Cn1c(=CC(=O)C(C)(C)C)sc(=Cc2ccc(-c3ccc([N+](=O)[O-])cc3)o2)c1=O | · | -5 | · | 2 | -19 | ·
COc1ccc(NC(=O)Nc2nc(C)cc(C)n2)c(OC)c1 | 2 | 0 | 3 | 3 | 2 | 11*
C=C1C(=O)O[C@@]23C1CCC(C)C2CC[C@@]1(C)OC31 (some centres not stated) | · | 25 | · | 7 | 0 | ·
Cc1cc(C)c(NC(=O)COC(=O)c2cccc3c2C(=O)c2ccccc2C3=O)c(C)c1 | 1 | 7 | -14 | 19 | 5 | ·
O=C(CSc1nc2ccccc2o1)NN=Cc1ccc(C(=O)O)cc1 | · | 11 | · | 4 | -1 | ·
CCCCCCC(=O)O | -1 | · | 10 | 3 | 6 | -2
CCCCCc1ccc(OCCCC[n+]2ccc(C)cc2)c(CCCCC)c1 | 0 | · | -9 | 99* | 100* | 4
COCCNS(=O)(=O)c1ccc(-c2ccc(C)cc2)cc1 | 0 | 77* | 8 | 2 | 0 | 2
O=C(C[C@@H]1CC[C@@H]2[C@H](COC[C@H](O)CN2C(=O)c2ccccn2)O1)NC1CCC1 | · | · | · | · | · | 12*
O=C1/C(=C\c2cc([N+](=O)[O-])ccc2O)SC(=S)N1Cc1ccc(Cl)cc1 | 0 | 9 | -34 | 88* | 65 | 6
CC(=NNC(=S)Nc1ccc(C)cc1)c1ccccn1 | 0 | · | 2 | · | · | -1
COc1ccc(C=NNC(=O)CNC(=O)c2ccc(S(=O)(=O)N3CCOCC3)cc2)c(OC)c1 | · | 1 | · | 7 | 2 | ·
O=C(CCN1CCCCC1)NCC[C@@H]1CC[C@@H](NC(=O)C2CCCC2)[C@@H](CO)O1 | · | · | · | · | · | 0
COc1cc(C=CC(=O)c2ccc([N+](=O)[O-])o2)ccc1O | · | · | · | 68 | 99* | ·
COC(=O)COc1ccc(C)cc1-n1nc2ccccc2n1 | 44* | 4 | 0 | 5 | 4 | -1
COc1ccc(C(=O)Nc2nc(C)c3cc4c(cc3n2)OCO4)cc1 | -1 | 38* | -8 | -2 | -3 | 1
Nc1nnn(CC(=O)NN=Cc2ccc(Cl)cc2Cl)n1 | · | 3 | · | 2 | 8 | ·
O=C(C1CCCC1)N1CC[C@@H]2[C@@H](CO)Nc3ccc(Br)cc3[C@@H]21 | · | · | · | · | · | 1
Oc1c(CN2CCCCC2)ccc2cccnc12 | 47* | 10 | 4 | 2 | 3 | 1
